Reference: ChEMBL document CHEMBL5724796, “Tm Shift (DSF) assay results for EUbOPEN Chemogenomics Library” (2024)

Legend:
Conditions in all cases: Compound concentration 20.0 uM
[1] = molecular target: Tyrosine-protein kinase ABL1 (Homo sapiens) (UniProt P00519)
[2] = molecular target: Bromodomain-containing protein 4 (Homo sapiens) (UniProt O60885)
[3] = molecular target: Cyclin-dependent kinase 2 (Homo sapiens) (UniProt P24941)
[4] = molecular target: Casein kinase I isoform delta (Homo sapiens) (UniProt P48730)
Casein kinase I isoform delta (Homo sapiens), sequence (P48730 whole entry, looked up, canonical isoform): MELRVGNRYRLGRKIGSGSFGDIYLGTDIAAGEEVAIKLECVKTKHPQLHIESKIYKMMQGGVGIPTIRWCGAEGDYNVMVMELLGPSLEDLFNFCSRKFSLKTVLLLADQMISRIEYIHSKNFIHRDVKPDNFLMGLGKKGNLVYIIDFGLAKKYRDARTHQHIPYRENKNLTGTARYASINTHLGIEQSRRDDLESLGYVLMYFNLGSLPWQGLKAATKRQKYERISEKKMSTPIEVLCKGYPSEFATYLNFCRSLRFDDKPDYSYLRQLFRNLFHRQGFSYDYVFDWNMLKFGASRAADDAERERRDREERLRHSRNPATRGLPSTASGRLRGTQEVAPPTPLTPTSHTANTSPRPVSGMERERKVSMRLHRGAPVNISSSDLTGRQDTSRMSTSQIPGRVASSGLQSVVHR

[5] = molecular target: Glycogen synthase kinase-3 beta (Homo sapiens) (UniProt P49841)
Glycogen synthase kinase-3 beta (Homo sapiens), sequence (P49841 whole entry, looked up): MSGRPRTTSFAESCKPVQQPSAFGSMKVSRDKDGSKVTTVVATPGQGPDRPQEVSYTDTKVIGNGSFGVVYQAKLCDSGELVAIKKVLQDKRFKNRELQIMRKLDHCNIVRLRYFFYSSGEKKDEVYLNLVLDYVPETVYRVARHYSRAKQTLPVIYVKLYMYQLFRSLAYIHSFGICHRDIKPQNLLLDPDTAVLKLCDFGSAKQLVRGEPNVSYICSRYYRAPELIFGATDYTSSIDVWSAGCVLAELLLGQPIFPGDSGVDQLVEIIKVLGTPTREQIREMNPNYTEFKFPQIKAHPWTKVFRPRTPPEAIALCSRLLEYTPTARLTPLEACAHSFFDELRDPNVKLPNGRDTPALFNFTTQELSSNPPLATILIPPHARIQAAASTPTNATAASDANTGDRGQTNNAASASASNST

[6] = molecular target: Mitogen-activated protein kinase 1 (Homo sapiens) (UniProt P28482)
Mitogen-activated protein kinase 1 (Homo sapiens), sequence (P28482 whole entry): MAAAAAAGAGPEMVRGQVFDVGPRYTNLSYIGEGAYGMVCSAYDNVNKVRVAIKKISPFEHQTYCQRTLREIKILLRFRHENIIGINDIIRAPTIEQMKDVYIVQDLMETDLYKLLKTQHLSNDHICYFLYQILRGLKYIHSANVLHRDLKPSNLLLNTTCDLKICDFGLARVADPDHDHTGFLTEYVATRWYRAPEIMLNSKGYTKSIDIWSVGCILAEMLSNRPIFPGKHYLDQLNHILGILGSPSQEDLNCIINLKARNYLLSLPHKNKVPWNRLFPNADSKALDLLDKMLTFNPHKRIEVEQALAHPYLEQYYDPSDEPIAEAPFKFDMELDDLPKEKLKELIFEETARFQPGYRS

[7] = molecular target: T1, Aurora kinase A (Homo sapiens) (UniProt O14965)
T1 sequence (whole entry): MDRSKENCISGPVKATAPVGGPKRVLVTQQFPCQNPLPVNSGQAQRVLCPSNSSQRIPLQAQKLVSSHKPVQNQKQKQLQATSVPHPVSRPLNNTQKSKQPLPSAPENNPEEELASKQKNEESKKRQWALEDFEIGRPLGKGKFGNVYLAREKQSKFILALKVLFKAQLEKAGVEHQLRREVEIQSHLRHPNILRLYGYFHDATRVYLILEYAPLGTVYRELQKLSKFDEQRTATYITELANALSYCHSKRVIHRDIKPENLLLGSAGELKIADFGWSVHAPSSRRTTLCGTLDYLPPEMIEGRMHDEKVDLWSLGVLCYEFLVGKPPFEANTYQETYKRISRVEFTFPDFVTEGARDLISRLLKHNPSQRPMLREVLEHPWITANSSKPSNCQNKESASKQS

[8] = molecular target: T2, Transcription intermediary factor 1-alpha (Homo sapiens) (UniProt O15164)
T2 sequence (whole entry): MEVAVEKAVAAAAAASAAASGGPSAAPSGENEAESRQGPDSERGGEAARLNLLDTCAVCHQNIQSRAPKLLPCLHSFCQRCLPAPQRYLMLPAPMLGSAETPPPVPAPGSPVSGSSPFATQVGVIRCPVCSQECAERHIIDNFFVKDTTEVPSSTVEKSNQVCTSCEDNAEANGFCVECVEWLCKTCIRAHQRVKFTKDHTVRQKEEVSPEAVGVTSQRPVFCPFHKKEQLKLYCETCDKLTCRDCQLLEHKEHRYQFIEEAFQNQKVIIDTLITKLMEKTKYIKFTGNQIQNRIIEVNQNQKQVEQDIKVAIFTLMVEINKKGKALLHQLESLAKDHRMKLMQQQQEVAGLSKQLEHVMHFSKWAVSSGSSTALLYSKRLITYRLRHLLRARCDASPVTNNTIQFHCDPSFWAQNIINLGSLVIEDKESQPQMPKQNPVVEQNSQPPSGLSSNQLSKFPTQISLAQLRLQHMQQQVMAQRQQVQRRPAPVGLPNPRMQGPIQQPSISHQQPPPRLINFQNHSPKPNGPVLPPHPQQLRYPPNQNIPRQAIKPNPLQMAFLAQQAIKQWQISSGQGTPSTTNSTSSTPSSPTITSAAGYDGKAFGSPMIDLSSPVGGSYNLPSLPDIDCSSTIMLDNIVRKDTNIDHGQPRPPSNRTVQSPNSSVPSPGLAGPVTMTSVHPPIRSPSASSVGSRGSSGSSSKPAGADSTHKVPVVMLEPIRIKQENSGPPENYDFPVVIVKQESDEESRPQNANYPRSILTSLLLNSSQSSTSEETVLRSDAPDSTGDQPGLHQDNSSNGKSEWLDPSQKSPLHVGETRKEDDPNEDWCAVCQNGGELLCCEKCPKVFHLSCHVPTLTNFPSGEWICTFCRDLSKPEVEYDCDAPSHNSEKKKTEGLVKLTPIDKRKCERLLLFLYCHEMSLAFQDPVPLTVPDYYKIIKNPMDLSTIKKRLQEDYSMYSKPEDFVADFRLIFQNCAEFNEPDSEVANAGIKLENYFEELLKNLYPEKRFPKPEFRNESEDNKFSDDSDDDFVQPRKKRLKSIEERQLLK

Tyrosine-protein kinase ABL1 (Homo sapiens), sequence (P00519 whole entry): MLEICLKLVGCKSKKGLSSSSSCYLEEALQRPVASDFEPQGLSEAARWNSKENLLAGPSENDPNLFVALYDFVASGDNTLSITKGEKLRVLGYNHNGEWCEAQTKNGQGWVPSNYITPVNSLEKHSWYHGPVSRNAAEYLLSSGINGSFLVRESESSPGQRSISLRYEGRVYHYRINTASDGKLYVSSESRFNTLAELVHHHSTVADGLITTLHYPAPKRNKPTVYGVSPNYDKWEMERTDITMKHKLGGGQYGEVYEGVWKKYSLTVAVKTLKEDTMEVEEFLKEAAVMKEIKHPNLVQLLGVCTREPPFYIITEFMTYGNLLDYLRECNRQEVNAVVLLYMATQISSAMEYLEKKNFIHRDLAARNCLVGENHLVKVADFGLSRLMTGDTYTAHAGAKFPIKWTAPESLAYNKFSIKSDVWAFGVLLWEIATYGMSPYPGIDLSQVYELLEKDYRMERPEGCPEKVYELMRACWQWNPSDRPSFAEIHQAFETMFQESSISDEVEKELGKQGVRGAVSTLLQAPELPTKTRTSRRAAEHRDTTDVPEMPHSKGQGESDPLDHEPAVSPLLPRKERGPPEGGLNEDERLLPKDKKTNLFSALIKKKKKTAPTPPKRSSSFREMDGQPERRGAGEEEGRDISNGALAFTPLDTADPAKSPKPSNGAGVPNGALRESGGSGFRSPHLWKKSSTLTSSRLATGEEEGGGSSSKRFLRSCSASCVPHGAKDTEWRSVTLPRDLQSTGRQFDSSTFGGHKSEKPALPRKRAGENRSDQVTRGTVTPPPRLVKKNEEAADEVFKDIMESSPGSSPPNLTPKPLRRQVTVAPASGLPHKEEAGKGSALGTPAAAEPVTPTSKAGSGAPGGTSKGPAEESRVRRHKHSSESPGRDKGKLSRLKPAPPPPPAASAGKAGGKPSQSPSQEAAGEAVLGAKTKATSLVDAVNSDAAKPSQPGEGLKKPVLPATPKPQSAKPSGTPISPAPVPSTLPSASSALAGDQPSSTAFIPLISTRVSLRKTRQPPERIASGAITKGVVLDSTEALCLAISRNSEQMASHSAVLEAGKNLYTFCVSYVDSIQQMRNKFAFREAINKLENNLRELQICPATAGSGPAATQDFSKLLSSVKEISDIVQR

Compound	ΔTm [1] [°C]	ΔTm [2] [°C]	ΔTm [3] [°C]	ΔTm [4] [°C]	ΔTm [5] [°C]	ΔTm [6] [°C]	ΔTm [7] [°C]	ΔTm [8] [°C]
Cn1c(NCCN(CCO)CCCc2ccc([N+](=O)[O-])cc2)cc(=O)n(C)c1=O	-0.01	0.07	0.08	-0.29	-0.66	0.09	-1.33	0.26
Oc1ccc(-c2c(-c3ccccc3)nn3c(C(F)(F)F)cc(C(F)(F)F)nc23)cc1	2.06	-1.27	0.46	0.39	-0.06	-0.2	-0.53	-0.6
CN(C)Cc1ccc(-c2nc3cccc4c3n2CCNC4=O)cc1	0.45	0.14	0.42	-0.01	1.99	0.01	-0.64	0.79
O=C(NCCCc1ccccc1)c1cccc(-c2cc(O)c3ncccc3c2)c1	0.62	-0.53	0.91	0.06	0.84	0.32	-0.61	0.72
CCOC(=O)Oc1c(OC)cc(C(=O)O[C@H]2C[C@H]3CN4CCc5c([nH]c6cc(OC)ccc56)[C@@H]4C[C@H]3[C@@H](C(=O)OC)[C@@H]2OC)cc1OC	0.54	-2.32	0.27	-0.84	-0.14	-0.02	-2.27	0.01
CN1CC[C@@H](Oc2ccc(F)c(-c3nc4c(o3)C(=O)c3ccccc3C4=O)c2Cl)C1	0.09	0.99	0.38	-0.29	-0.09	0.24	-1.95	-0.66
Cc1n[nH]c(C)c1Cc1sc2c(c1C(=O)N1C[C@H](O)CO1)c(=O)n(C)c(=O)n2CC(C)C	0.44	-2.67	0.95	-0.14	-0.85	0.11	-1.57	0.69
Cn1c(=O)c2c(nc(N3CCNCC3)n2Cc2nnc(-c3ccc(Cl)c(Cl)c3)o2)n(C)c1=O	0.59	-3.55	0.01	0.33	-0.89	0.1	-0.39	-0.46
CC(C)CCn1c(CN2CCN(C(=O)C3CC3)CC2)nc2c1c(=O)n(C)c(=O)n2C	0.68	-2.93	0.17	-0.39	-0.45	0.11	-2.45	0.08
